In PubChem BioAssay (Tox21):
Records with an inconclusive call do not appear. The source made the active and inactive calls. Calls follow the shape of the full dose curve.
% is scaled to controls: 0 for no effect and ±100 for the full control effect.

Each compound was assayed against Acetylcholinesterase (Homo sapiens) (UniProt P22303) (assay: Acetylcholinesterase (AChE) small molecule antagonists: enzyme-based qHTS assay (AID 1347397; also: nearly all actives have a fitted effect of over 55% in size; also: potency is read from the fitted curve at half-maximal effect)). Conditions: Potency: AChE enzyme activity inhibition; outcome: AChE enzyme activity inhibition; series mostly up to 115 µM; activity change, negative = inhibition: at the top concentration.
Sequence of Acetylcholinesterase (Homo sapiens) (P22303 whole entry, looked up): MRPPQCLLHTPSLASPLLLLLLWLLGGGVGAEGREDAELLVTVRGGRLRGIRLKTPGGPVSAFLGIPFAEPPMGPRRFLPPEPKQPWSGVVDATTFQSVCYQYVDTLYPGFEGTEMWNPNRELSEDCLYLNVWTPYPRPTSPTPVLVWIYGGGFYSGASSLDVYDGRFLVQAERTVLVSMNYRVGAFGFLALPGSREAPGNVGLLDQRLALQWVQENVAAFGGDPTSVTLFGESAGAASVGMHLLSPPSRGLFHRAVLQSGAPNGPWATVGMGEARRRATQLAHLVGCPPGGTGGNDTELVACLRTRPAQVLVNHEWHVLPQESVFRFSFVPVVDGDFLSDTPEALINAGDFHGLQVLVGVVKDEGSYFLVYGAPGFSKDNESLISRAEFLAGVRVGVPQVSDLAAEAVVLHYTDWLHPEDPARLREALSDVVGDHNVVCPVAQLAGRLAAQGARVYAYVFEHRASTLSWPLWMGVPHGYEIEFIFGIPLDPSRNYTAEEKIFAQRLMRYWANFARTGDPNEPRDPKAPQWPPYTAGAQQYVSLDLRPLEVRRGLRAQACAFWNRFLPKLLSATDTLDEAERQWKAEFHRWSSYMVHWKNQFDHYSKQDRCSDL
How it was run: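 Compound or DMSO vehicle was pin-transferred onto recombinant human AChE (50 mU/mL as dispensed) and left 30 min at room temperature. Acetylthiocholine with DTNB then started the reaction, read colorimetrically 10 min later.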
With `CC1OCCC1=O` (stereo not given) the “activity change, negative = inhibition” value was 0.0086% (inactive). In the case of `COc1cc(N)ccc1C`, the “activity change, negative = inhibition” value is reported as 0% (inactive). For `COc1ccc(-c2coc3cc(O)ccc3c2=O)cc1`, the “activity change, negative = inhibition” value was -0.284% (inactive). `CCCCC(CC)CN` (stereo not given) was tested, and the “activity change, negative = inhibition” value was -4.91% (inactive). `CCCCCCCCO[C@@H]1O[C@H](CO)[C@@H](O)[C@H](O)[C@H]1O` was tested, and the “activity change, negative = inhibition” value was -0.258% (inactive). `CCN(CC)CC(=O)OCC(=O)[C@@]1(O)CC[C@H]2[C@@H]3CCC4=CC(=O)CC[C@]4(C)[C@H]3[C@@H](O)C[C@@]21C` was tested, and the “activity change, negative = inhibition” value was -0.328% [at 53 µM] (inactive). With `O=C(O)c1cc(N=Nc2ccc([N+](=O)[O-])cc2)ccc1O` the “activity change, negative = inhibition” value was 23.1% (inactive). For `CC(C)CCCCCCOC(=O)CCCCC(=O)OCCCCCCC(C)C`, the “activity change, negative = inhibition” value was -1.19% (inactive). In the case of `CCOc1ccccc1O[C@H](c1ccccc1)[C@H]1CNCCO1`, the outcome is reported as “inactive”. For `CCO[Si](OCC)(OCC)OCC`, the “activity change, negative = inhibition” value was 1.09% (inactive). `CC(C(=O)O)c1ccc2c(c1)[nH]c1ccc(Cl)cc12` (stereo not given) was tested, and the “activity change, negative = inhibition” value was -0.136% [at 53 µM] (inactive). In the case of `CC(C)CCC(=O)CCC(C)C`, the “activity change, negative = inhibition” value is reported as -0.0308% (inactive). With `C/C=C/C(=O)Oc1c(CCCCCC(C)C)cc([N+](=O)[O-])cc1[N+](=O)[O-]` the Potency was 71 µM (active). For `C=CCOc1nc(OCC=C)nc(OCC=C)n1`, the “activity change, negative = inhibition” value was 0.256% (inactive). `CCCCCCOC(=O)NC(=N)c1ccc(NCc2nc3cc(C(=O)N(CCC(=O)OCC)c4ccccn4)ccc3n2C)cc1` was tested, and the “activity change, negative = inhibition” value was -17.3% [at 53 µM] (inactive). For `CN1CCCC1`, the “activity change, negative = inhibition” value was -0.129% (inactive). `CN(C)c1ccc(C=O)cc1` was tested, and the “activity change, negative = inhibition” value was 0.657% (inactive). `O=S(=O)(O)c1cc(O)c2ccc(Nc3ccccc3)cc2c1` was tested, and the “activity change, negative = inhibition” value was -17.4% (inactive). For `Cn1c(=O)c2c(ncn2CC(=O)O)n(C)c1=O`, the “activity change, negative = inhibition” value was -1.08% [at 53 µM] (inactive). `CC1=CCC2C(C1)C2(C)C` (stereo not given) was tested, and the “activity change, negative = inhibition” value was -0.962% (inactive). In the case of `O=C(O)[C@H](O)c1ccccc1`, the “activity change, negative = inhibition” value is reported as 0.371% [at 53 µM] (inactive). `CCCCCCOc1ccc(N)cc1` was tested, and the “activity change, negative = inhibition” value was -0.199% (inactive). For `FC1(F)C(F)(F)C(F)(F)C2(F)C(F)(C1(F)F)C(F)(F)C(F)(F)C1(F)C(F)(F)C(F)(F)C(F)(F)C(F)(F)C12F` (stereo not given), the “activity change, negative = inhibition” value was -1.03% (inactive). With `Oc1cccc(O)c1O` the “activity change, negative = inhibition” value was -13.4% (inactive). `CC(C)c1ccc2oc3nc(N)c(C(=O)O)cc3c(=O)c2c1` was tested, and the “activity change, negative = inhibition” value was 0.401% [at 53 µM] (inactive). For `CCC1(CO)COCOC1`, the “activity change, negative = inhibition” value was 1.1% (inactive). For `CCC(CO)(CO)[N+](=O)[O-]`, the “activity change, negative = inhibition” value was 0.71% (inactive). `CCCN(CCC)CCc1cccc2c1CC(=O)N2` was tested, and the “activity change, negative = inhibition” value was -6.63% [at 53 µM] (inactive). In the case of `CC(C)C(=O)OCCc1ccccc1`, the “activity change, negative = inhibition” value is reported as -0.92% (inactive). For `COc1cccc([C@H](O)C2CCN(CCc3ccc(F)cc3)CC2)c1OC`, the “activity change, negative = inhibition” value was 1.64% (inactive). `Nc1ccn([C@@H]2O[C@H](CO)[C@@H](O)C2(F)F)c(=O)n1` was tested, and the “activity change, negative = inhibition” value was -1.25% [at 53 µM] (inactive). For `CO[C@@H]1COCC[C@@H]1N[C@@H]1CC[C@@](C(=O)N2CCc3ncc(C(F)(F)F)cc3C2)(C(C)C)C1`, the “activity change, negative = inhibition” value was 0.886% (inactive). For `CN1C(C)(C)CCCC1(C)C`, the “activity change, negative = inhibition” value was 1.73% [at 53 µM] (inactive). For `COC(=O)[C@H]1[C@H]2C[C@@H]3c4[nH]c5cc(OC)ccc5c4CCN3C[C@H]2C[C@@H](OC(=O)COc2ccc(OC)cc2)[C@@H]1OC`, the “activity change, negative = inhibition” value was -0.677% [at 53 µM] (inactive). In the case of `CCCCCCCCN1CCCC1=O`, the “activity change, negative = inhibition” value is reported as 1.73% (inactive). In the case of `CC(C)C(C)C`, the “activity change, negative = inhibition” value is reported as -0.542% (inactive). For `C=C(C)C1CC=C(C)C(O)C1` (stereo not given), the “activity change, negative = inhibition” value was 2.45% (inactive). With `CCC(C)(CCC(C)C)C(=O)O` (stereo not given) the “activity change, negative = inhibition” value was 0.955% (inactive). In the case of `O=C(O)c1cccnc1C(=O)O`, the “activity change, negative = inhibition” value is reported as 1.23% (inactive). In the case of `COc1ccc(CCC(=O)c2c(O)cc(O[C@@H]3O[C@H](CO)[C@@H](O)[C@H](O)[C@H]3O[C@@H]3O[C@@H](C)[C@H](O)[C@@H](O)[C@H]3O)cc2O)cc1O`, the “activity change, negative = inhibition” value is reported as -0.0876% (inactive).

These compounds were tested against Acetylcholinesterase (Homo sapiens) (UniProt P22303) (assay: Acetylcholinesterase (AChE) small molecule antagonists: fluorescence cell-based qHTS assay (AID 1347398; also: nearly all actives have a fitted effect of over 50% in size)). Conditions: SH-SY5Y cells; Potency: AChE activity; outcome: AChE activity; series mostly up to 115 µM; activity change, negative = inhibition: at the top concentration.
How it was run: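 Using neuroblastoma SH-SY5Y cells as the enzyme source, test chemicals are preincubated 30 min at 37 C; AChE-driven acetylthiocholine cleavage is then quantified by thiocholine-dependent Thiolite Green fluorescence after 40 min at room temperature.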
In the case of `CC1OCCC1=O` (stereo not given), the “activity change, negative = inhibition” value is reported as 4.88% (inactive). In the case of `COc1cc(N)ccc1C`, the “activity change, negative = inhibition” value is reported as 0.453% (inactive). With `COc1ccc(-c2coc3cc(O)ccc3c2=O)cc1` the “activity change, negative = inhibition” value was -0.719% (inactive). For `CCCCC(CC)CN` (stereo not given), the “activity change, negative = inhibition” value was -20.1% (inactive). In the case of `CCCCCCCCO[C@@H]1O[C@H](CO)[C@@H](O)[C@H](O)[C@H]1O`, the “activity change, negative = inhibition” value is reported as 2.94% (inactive). With `CCN(CC)CC(=O)OCC(=O)[C@@]1(O)CC[C@H]2[C@@H]3CCC4=CC(=O)CC[C@]4(C)[C@H]3[C@@H](O)C[C@@]21C` the “activity change, negative = inhibition” value was -2.08% [at 53.7 µM] (inactive). With `O=C(O)c1cc(N=Nc2ccc([N+](=O)[O-])cc2)ccc1O` the “activity change, negative = inhibition” value was -0.239% (inactive). In the case of `CC(C)CCCCCCOC(=O)CCCCC(=O)OCCCCCCC(C)C`, the “activity change, negative = inhibition” value is reported as -4.07% (inactive). For `CCOc1ccccc1O[C@H](c1ccccc1)[C@H]1CNCCO1`, the outcome was “inactive”. For `CCO[Si](OCC)(OCC)OCC`, the “activity change, negative = inhibition” value was -1.03% (inactive). With `CC(C(=O)O)c1ccc2c(c1)[nH]c1ccc(Cl)cc12` (stereo not given) the “activity change, negative = inhibition” value was 2.4% [at 53.7 µM] (inactive). With `CC(C)CCC(=O)CCC(C)C` the “activity change, negative = inhibition” value was -5.14% (inactive). In the case of `C/C=C/C(=O)Oc1c(CCCCCC(C)C)cc([N+](=O)[O-])cc1[N+](=O)[O-]`, the “activity change, negative = inhibition” value is reported as -13.1% (inactive). For `C=CCOc1nc(OCC=C)nc(OCC=C)n1`, the “activity change, negative = inhibition” value was -6.89% (inactive). In the case of `CCCCCCOC(=O)NC(=N)c1ccc(NCc2nc3cc(C(=O)N(CCC(=O)OCC)c4ccccn4)ccc3n2C)cc1`, the “activity change, negative = inhibition” value is reported as -11.2% [at 53.7 µM] (inactive). With `CN1CCCC1` the “activity change, negative = inhibition” value was 3.74% (inactive). For `CN(C)c1ccc(C=O)cc1`, the “activity change, negative = inhibition” value was -6.37% (inactive). With `O=S(=O)(O)c1cc(O)c2ccc(Nc3ccccc3)cc2c1` the “activity change, negative = inhibition” value was 0.253% (inactive). For `Cn1c(=O)c2c(ncn2CC(=O)O)n(C)c1=O`, the “activity change, negative = inhibition” value was 14.5% [at 53.7 µM] (inactive). In the case of `CC1=CCC2C(C1)C2(C)C` (stereo not given), the “activity change, negative = inhibition” value is reported as -5.14% (inactive). For `O=C(O)[C@H](O)c1ccccc1`, the “activity change, negative = inhibition” value was -2.94% [at 53.7 µM] (inactive). With `CCCCCCOc1ccc(N)cc1` the “activity change, negative = inhibition” value was -4.91% (inactive). For `FC1(F)C(F)(F)C(F)(F)C2(F)C(F)(C1(F)F)C(F)(F)C(F)(F)C1(F)C(F)(F)C(F)(F)C(F)(F)C(F)(F)C12F` (stereo not given), the “activity change, negative = inhibition” value was 0.0249% (inactive). `Oc1cccc(O)c1O` was tested, and the “activity change, negative = inhibition” value was -8.17% (inactive). With `CC(C)c1ccc2oc3nc(N)c(C(=O)O)cc3c(=O)c2c1` the “activity change, negative = inhibition” value was 2.23% [at 53.7 µM] (inactive). With `CCC1(CO)COCOC1` the “activity change, negative = inhibition” value was 1.95% (inactive). For `CCC(CO)(CO)[N+](=O)[O-]`, the “activity change, negative = inhibition” value was -1.94% (inactive). For `CCCN(CCC)CCc1cccc2c1CC(=O)N2`, the “activity change, negative = inhibition” value was -17.7% [at 53.7 µM] (inactive). For `CC(C)C(=O)OCCc1ccccc1`, the “activity change, negative = inhibition” value was 0.485% (inactive). `COc1cccc([C@H](O)C2CCN(CCc3ccc(F)cc3)CC2)c1OC` was tested, and the “activity change, negative = inhibition” value was -7.37% (inactive). `Nc1ccn([C@@H]2O[C@H](CO)[C@@H](O)C2(F)F)c(=O)n1` was tested, and the “activity change, negative = inhibition” value was 2.42% [at 53.7 µM] (inactive). For `CO[C@@H]1COCC[C@@H]1N[C@@H]1CC[C@@](C(=O)N2CCc3ncc(C(F)(F)F)cc3C2)(C(C)C)C1`, the “activity change, negative = inhibition” value was -1.31% (inactive). In the case of `CN1C(C)(C)CCCC1(C)C`, the “activity change, negative = inhibition” value is reported as 1.35% [at 53.7 µM] (inactive). For `COC(=O)[C@H]1[C@H]2C[C@@H]3c4[nH]c5cc(OC)ccc5c4CCN3C[C@H]2C[C@@H](OC(=O)COc2ccc(OC)cc2)[C@@H]1OC`, the “activity change, negative = inhibition” value was -8.53% [at 53.7 µM] (inactive). `CCCCCCCCN1CCCC1=O` was tested, and the “activity change, negative = inhibition” value was 0.547% (inactive). With `CC(C)C(C)C` the “activity change, negative = inhibition” value was 2.91% (inactive). With `C=C(C)C1CC=C(C)C(O)C1` (stereo not given) the “activity change, negative = inhibition” value was -7.52% (inactive). For `CCC(C)(CCC(C)C)C(=O)O` (stereo not given), the “activity change, negative = inhibition” value was 1% (inactive). For `O=C(O)c1cccnc1C(=O)O`, the “activity change, negative = inhibition” value was 0.675% (inactive). In the case of `COc1ccc(CCC(=O)c2c(O)cc(O[C@@H]3O[C@H](CO)[C@@H](O)[C@H](O)[C@H]3O[C@@H]3O[C@@H](C)[C@H](O)[C@@H](O)[C@H]3O)cc2O)cc1O`, the “activity change, negative = inhibition” value is reported as -1.02% (inactive).
